In PubChem BioAssay (Tox21) one finds Potency and outcome data, which are given here for seven molecules.

Unmarked numbers belong to inactive results. Records with an inconclusive call do not appear. Activity calls are given as the source filed them. Unless noted, the call rests on the fitted dose curve; in most records, active means well fitted curve in the direction sought with a large enough effect in the repeat runs; inconclusive means weak or mixed curves; inactive means no such curve, though single readings can be large; an effect the other way counts as inactive or inconclusive.

The nature of experiment [1]: qHTS assay to identify small molecule agonists of the estrogen receptor alpha (ER-alpha) signaling pathway in the presence of an antagonist - cell viability counter screen (AID 1259386).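 Further: series mostly up to about 92 µM; cells exposed to compounds for 22 h at 37 °C before the viability read; nearly all actives have a fitted effect of over 30% in size.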 In a few lines: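 ICI-182,780 at 10.0nM final accompanies the compound titration (15 concentrations, 22hr, 37C) on VM7Luc4E2 cells. The CellTiter-Fluor fluorescence readout runs in the same wells as the luciferase assay.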
Background: qHTS replaces the single test concentration by a dilution series.

Experiment [2] has as its target Progesterone receptor (Homo sapiens) (UniProt P06401). Put plainly: qHTS assay to identify small molecule agonists of the progesterone receptor (PR) signaling pathway (AID 1346784; calls by dose curve; further: nearly all actives have a fitted effect of over 30% in size). In short, it runs like this:
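Agonist mode, quantitative HTS format in a HEK 293T line expressing a UAS-controlled beta-lactamase reporter; 16 hr compound exposure at 37C in 2% charcoal-stripped FBS, then LiveBLAzer B/G FRET fluorescence.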

Experiment [3] has the same target. In words: qHTS assay to identify small molecule antagonists of the progesterone receptor (PR) signaling pathway (AID 1346795; active means well fitted inhibition curve with a large enough effect in the signal ratio in the repeat runs, not every such curve was filed as active; the % refers to the signal ratio; further: potency means the concentration at half of the fitted maximal effect). In short, it runs like this: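 HEK293T PR-UAS-bla reporter cells in charcoal-stripped serum (2%) received compound after a 6 hr settling period, followed by R5020 agonist at 1 nM final; 16 hr incubation preceded the FRET substrate step and fluorescence measurement.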

Experiment [4] can be described thus: qHTS assay to identify small molecule antagonists of the progesterone receptor (PR) signaling pathway - cell viability counter screen (AID 1346798). Further: series mostly up to about 92 µM; nearly all actives have a fitted effect of over 50% in size. In a few lines: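 Same-well multiplex: after 16 hr at 37C with compound and R5020 stimulation, HEK293T cells carrying a UAS-bla reporter received LiveBLAzer substrate (2 hr RT), then CellTiter-Glo (30 min RT) for luminescent viability.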

The nature of experiment [5]: qHTS assay to identify small molecule antagonists of the TGF-beta/Smad signaling pathway - cell viability counter screen (AID 1346824). Further: nearly all actives have a fitted effect of over 50% in size. In a few lines: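 SBE-bla HEK 293T cells, incubated overnight, then compound plus 0.25 ng/mL TGF-beta1 (stock added) for 5 hr at 37 C. Viability was read in the same wells by CellTiter-Glo luminescence after 30 min at room temperature.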

Experiment [6] in a line: qHTS assay to identify small molecule agonists of the TGF-beta/Smad signaling pathway - cell viability counter screen (AID 1346829). Further: top concentration of the series differs between compounds; nearly all actives have a fitted effect of over 45% in size. In short, it runs like this: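 Luminescence from CellTiter-Glo, read after a 30 min room-temperature incubation, gives cell viability of SBE-bla HEK 293T cells treated 5 hr with compounds at 37 C.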
Experiment [7] is described as follows: qHTS assay to identify small molecule agonists of the TGF-beta/Smad signaling pathway (AID 1346859; active means well fitted activation curve with a large enough effect in the signal ratio in the repeat runs, not every such curve was filed as active; the % refers to the signal ratio; further: series mostly up to about 77 µM). In a few lines: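 Smad-responsive beta-lactamase reporter cells (HEK 293T) received compounds from DMSO stocks after overnight attachment, were incubated 5 hr, then treated 2 hr with FRET substrate before dual-emission fluorescence measurement (405 nm excitation).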

In experiment [8] the target is Thyrotropin-releasing hormone receptor (Homo sapiens) (UniProt P34981). In words: qHTS assay to identify small molecule antagonists of the thyrotropin-releasing hormone receptor (TRHR) signaling pathway (AID 1346877; active means well fitted inhibition curve with a large enough effect in the repeat runs, not every such curve was filed as active; further: series mostly up to about 51 µM). In a few lines: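 Screening used HEK293 cells engineered with TRHR, with a brief 5 min room-temperature compound exposure preceding addition of TRH to 1 nM. The read-out was kinetic calcium-dye fluorescence, concentration-response from 15 doses in triplicate.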

The target is the same in experiment [9]. Put plainly: qHTS assay to identify small molecule agonists of the thyrotropin-releasing hormone receptor (TRHR) signaling pathway (AID 1346891; calls by dose curve;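 further: HEK293 cells expressing TRHR with calcium dye readout; series mostly up to about 58 µM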). In a few lines:
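Agonist-mode calcium mobilisation screen: TRHR-transfected HEK293 cells cultured overnight (18 h), dye-loaded for 2 h at 37 °C, exposed to compounds, and monitored by fluorescence for 3 min.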

The nature of experiment [10]: Human pregnane X receptor (PXR) small molecule agonists, qHTS cell viability counter screen (AID 1346977). Further: nearly all actives have a fitted effect of over 50% in size. In short, it runs like this: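 Measures live-cell protease fluorescence (CellTiter-Fluor) in PXR-Luc HepG2 cells treated 24hr with compounds at 37C. Cells had 5hr to attach before pin transfer of DMSO solutions.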
Experiment [11] can be described thus: Caspase-3/7 induction in HepG2 cells by small molecules, qHTS assay (AID 1346978). Further: nearly all actives have a fitted effect of over 15% in size. In short, it runs like this:
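Wild-type HepG2 cells, 2,000/well, settled 5 hr at 37 C and 5% CO2, then compound-treated for 17 hr; caspase-3/7 activity read by luminescent Caspase-Glo 3/7 after 30 min at room temperature.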

Experiment [12] can be described thus: Caspase-3/7 induction in CHO-K1 cells by small molecules, qHTS assay (AID 1346980). Further: nearly all actives have a fitted effect of over 15% in size. In short, it runs like this: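 Wild-type CHO-K1 cells exposed to compounds for 17hr at 37 C, 5% CO2. Caspase-3/7 activity then measured by Caspase-Glo 3/7 luminescence after 30min at room temperature.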
The nature of experiment [13]: Caspase-3/7 induction in HepG2 cells by small molecules, qHTS cell viability counter screen (AID 1346981). Further: series mostly up to about 92 µM; nearly all actives have a fitted effect of over 30% in size. In a few lines:
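Multiplexed with the caspase-3/7 assay: HepG2 cells, 16 hr compound treatment, CellTiter-Fluor viability detection by fluorescence.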

The target of experiment [14] is Acetylcholinesterase (Homo sapiens) (UniProt P22303). In words: Acetylcholinesterase (AChE) small molecule antagonists: colormetric cell-based qHTS assay (AID 1347395; calls by dose curve; further: nearly all actives have a fitted effect of over 30% in size). In a few lines: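 Endogenous AChE of human neuroblastoma SH-SY5Y cells was measured with an Ellman-type DTNB/acetylthiocholine mix. Compound pretreatment lasted 30 min at 37 C; substrate reaction ran 90 min at 37 C.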

The target of experiment [15] is Nuclear receptor subfamily 1 group I member 2 (Homo sapiens) (UniProt O75469). Put plainly: Human pregnane X receptor (PXR) small molecule agonists, qHTS assay (AID 1346982). Further: nearly all actives have a fitted effect of over 35% in size. Further: potency means the concentration at half of the fitted maximal effect. In a few lines:
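We seeded PXR-Luc HepG2 cells in assay medium containing 5% charcoal-stripped FBS, added compounds 5 hr later, incubated 24 hr, and read luminescence with ONE-Glo reagent.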

The nature of experiment [16]: Caspase-3/7 induction in CHO-K1 cells by small molecules, qHTS cell viability counter screen (AID 1346979). Further: nearly all actives have a fitted effect of over 35% in size. Further: potency means the concentration at half of the fitted maximal effect. In short, it runs like this: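 In the same wells as the caspase read, viability of compound-treated wild-type CHO-K1 cells was assessed using CellTiter-Fluor, added after 16hr at 37C and measured by fluorescence following 1hr further incubation.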
Experiment [17] is described as follows: qHTS assay to identify small molecule agonists of the progesterone receptor (PR) signaling pathway - cell viability counter screen (AID 1346799; calls by dose curve; further: nearly all actives have a fitted effect of over 45% in size). In a few lines: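 Counter screen for cytotoxicity: compound-treated PR-UAS-bla HEK293T cells (16 hr, 37C, 5% CO2) were assayed with CellTiter-Glo, luminescence measured after 30 min at room temperature.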

Sequence of Progesterone receptor (Homo sapiens) (P06401 whole entry, looked up): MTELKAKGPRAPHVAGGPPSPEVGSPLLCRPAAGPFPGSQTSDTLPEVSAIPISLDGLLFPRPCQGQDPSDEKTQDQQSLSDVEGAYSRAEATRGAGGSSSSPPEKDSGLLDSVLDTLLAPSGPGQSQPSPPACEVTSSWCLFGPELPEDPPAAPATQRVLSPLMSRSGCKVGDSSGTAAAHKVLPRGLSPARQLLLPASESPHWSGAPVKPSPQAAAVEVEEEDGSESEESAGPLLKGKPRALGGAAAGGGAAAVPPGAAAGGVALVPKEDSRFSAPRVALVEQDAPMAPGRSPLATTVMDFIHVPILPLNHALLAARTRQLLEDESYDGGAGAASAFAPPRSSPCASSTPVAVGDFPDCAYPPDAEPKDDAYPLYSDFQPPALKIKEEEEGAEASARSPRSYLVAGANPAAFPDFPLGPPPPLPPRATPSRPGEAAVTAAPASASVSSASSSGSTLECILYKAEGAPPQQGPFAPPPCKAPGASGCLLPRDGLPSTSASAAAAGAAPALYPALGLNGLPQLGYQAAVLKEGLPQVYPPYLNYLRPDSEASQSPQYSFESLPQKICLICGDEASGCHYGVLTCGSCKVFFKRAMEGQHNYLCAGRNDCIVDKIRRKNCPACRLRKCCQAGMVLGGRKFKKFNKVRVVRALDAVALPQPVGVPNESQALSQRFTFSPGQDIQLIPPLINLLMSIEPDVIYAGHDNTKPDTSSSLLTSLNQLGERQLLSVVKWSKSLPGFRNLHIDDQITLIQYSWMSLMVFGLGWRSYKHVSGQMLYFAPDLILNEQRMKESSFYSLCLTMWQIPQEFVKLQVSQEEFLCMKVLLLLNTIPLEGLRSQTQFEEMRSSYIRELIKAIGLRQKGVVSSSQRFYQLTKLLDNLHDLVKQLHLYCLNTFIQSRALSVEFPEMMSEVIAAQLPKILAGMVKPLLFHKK
Sequence of Nuclear receptor subfamily 1 group I member 2 (Homo sapiens) (O75469 whole entry, looked up): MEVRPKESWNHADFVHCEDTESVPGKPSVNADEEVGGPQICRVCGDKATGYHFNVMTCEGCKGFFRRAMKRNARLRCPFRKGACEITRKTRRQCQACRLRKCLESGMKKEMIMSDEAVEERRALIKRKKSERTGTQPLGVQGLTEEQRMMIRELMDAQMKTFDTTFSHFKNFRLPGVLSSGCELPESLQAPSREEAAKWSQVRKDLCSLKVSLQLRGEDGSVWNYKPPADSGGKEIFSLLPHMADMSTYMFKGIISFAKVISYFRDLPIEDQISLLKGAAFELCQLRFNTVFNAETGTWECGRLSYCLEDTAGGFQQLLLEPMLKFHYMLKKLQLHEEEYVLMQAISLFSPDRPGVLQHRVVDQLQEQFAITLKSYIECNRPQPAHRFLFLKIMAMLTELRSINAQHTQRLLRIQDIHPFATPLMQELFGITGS
Sequence of Thyrotropin-releasing hormone receptor (Homo sapiens) (P34981 whole entry, looked up): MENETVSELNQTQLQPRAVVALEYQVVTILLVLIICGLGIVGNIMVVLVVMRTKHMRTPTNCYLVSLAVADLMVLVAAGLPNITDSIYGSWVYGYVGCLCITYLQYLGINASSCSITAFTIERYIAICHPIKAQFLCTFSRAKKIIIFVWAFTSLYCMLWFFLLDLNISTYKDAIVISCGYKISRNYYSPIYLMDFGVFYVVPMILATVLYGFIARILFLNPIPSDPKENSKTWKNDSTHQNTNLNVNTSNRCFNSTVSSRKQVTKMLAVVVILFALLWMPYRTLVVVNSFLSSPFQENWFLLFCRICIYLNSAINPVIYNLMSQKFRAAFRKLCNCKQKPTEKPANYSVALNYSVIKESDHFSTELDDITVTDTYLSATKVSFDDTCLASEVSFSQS
Sequence of Acetylcholinesterase (Homo sapiens) (P22303 whole entry, looked up): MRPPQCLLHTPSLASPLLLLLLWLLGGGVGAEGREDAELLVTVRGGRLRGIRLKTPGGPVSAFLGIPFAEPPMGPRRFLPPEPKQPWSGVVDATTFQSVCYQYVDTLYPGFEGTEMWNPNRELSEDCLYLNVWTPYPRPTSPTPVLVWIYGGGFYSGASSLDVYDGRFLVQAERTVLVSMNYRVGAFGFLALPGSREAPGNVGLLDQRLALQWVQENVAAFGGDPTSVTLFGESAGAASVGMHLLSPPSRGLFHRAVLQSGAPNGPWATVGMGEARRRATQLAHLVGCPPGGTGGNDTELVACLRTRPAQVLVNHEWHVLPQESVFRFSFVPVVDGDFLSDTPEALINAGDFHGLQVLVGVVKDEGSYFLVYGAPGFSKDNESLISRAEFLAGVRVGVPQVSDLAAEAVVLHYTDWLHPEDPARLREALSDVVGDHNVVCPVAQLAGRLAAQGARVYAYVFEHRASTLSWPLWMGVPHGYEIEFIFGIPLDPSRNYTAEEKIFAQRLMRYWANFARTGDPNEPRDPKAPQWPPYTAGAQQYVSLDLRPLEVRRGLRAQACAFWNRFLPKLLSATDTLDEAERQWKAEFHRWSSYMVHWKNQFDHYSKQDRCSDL

For the molecule `COc1ccc(CN2CCNCC2)c(OC)c1OC`, the Potency entry in experiment [1], in experiment [2], in experiment [3], in experiment [4], in [6] and in experiment [8] was “inactive” in each case. In addition, the Potency entry in experiment [10], in experiment [13] and in experiment [14] was “inactive” each time. For the same molecule, the molecule was classed as inactive in experiment [5], in [7], in experiment [9], in experiment [11] and in [12].

With `CCN(CC)C1CCCCC1`, the Potency result in experiment [1], in experiment [2], in experiment [3], in experiment [4], in [8] and in [10] was “inactive” in each case. Further, the Potency entry in [13], in [15] and in [14] was “inactive” in each case. The call in [5], in experiment [7], in [9] and in experiment [11] was inactive.

As to `CCc1ccc(C2CCNCC2)cc1`, the Potency entry in [1], in [2], in experiment [3], in experiment [6], in [8] and in experiment [16] was “inactive” each time. Moreover, the Potency result in experiment [15] and in experiment [14] was “inactive” throughout. The molecule was called inactive in experiment [5], in experiment [7], in experiment [9], in experiment [11] and in experiment [12].

With `CCOC(=O)Nc1cccc(OC(=O)Nc2ccccc2)c1`, the Potency result in experiment [1], in experiment [2], in experiment [3], in experiment [4], in experiment [8] and in experiment [10] was “inactive” each time. Also, the Potency entry in [13] and in [14] was “inactive” each time. In addition, the molecule was classed as inactive in experiment [5], in [7], in experiment [9], in [11] and in experiment [12]. Further, in experiment [15], the Potency was 30.6 µM (active).

`CC(C)(C1CCC(O)CC1)C1CCC(O)CC1` (centres undefined): the Potency entry in [1], in experiment [2], in [17], in experiment [6], in experiment [16] and in experiment [14] was “inactive” in each case. Moreover, in experiment [3], the Potency was 27.3 µM (active). Also, the call in [5], in experiment [7], in [11] and in experiment [12] was inactive.

In the case of `CCCCCCCC(=O)Cl`, the Potency entry in [1], in experiment [2], in experiment [4], in [17], in experiment [6] and in experiment [8] was “inactive” in each case. The Potency entry in [10], in [13] and in [14] was “inactive” throughout. Further, the result in [5], in experiment [7], in [9], in experiment [11] and in experiment [12] was inactive. Also, the Potency in experiment [16] is 49 µM (active).

`CCC(C)C(C)(COC(N)=O)COC(N)=O` (centres undefined): the Potency entry in experiment [1], in [2], in experiment [4], in experiment [17], in [6] and in [8] was “inactive” throughout. The Potency entry in [13], in [15] and in [14] was “inactive” each time. Besides, the result in experiment [5], in experiment [7], in experiment [9], in experiment [11] and in experiment [12] was inactive.
